# Shown are actives, neighbours in structure and some others; about 11% of the full set was active somewhere.
# IMPase cell inh: qHTS Assay for Identifying the Cell-Membrane Permeable IMPase Inhibitors; inhibition (IP1 accumulation), % at 46.1 µM; 120,000 tested, under 10 active; CHO-M1 cells, IP1 accumulation, HTRF TR-FRET ratio; active = well fitted curve in the direction sought with a large enough effect in the signal ratio, not every such curve was filed as active; inconclusive = small, poorly fitted or top-dose-only effect, or a change in a side signal; inactive = no such curve, though single readings can be large or run the other way; the % refers to the signal ratio;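 note: cells stimulated with carbachol in lithium chloride buffer; plate controls were DMSO basal wells for no effect and reference inhibitor wells for full effect; higher means more IMPase inhibition seen as more IP1 and lower FRET ratio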
#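 Cellular IMPase inhibition is scored as a rise in cytosolic IP1, detected by competitive TR-FRET between d2-labelled IP1 and a europium anti-IP1 antibody. M1-expressing CHO cells were stimulated with carbachol for 30 min at 37C, with lithium (50 mM LiCl) present in the buffer.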
# NPSR antagonist: qHTS Assay for Antagonists of the Neuropeptide S Receptor: cAMP Signal Transduction | AID 1461, 2008 | Q6W5P4 | Potency, µM (doses to about 38.3 µM), inactives show at the highest dose activity change, negative = inhibition, actives largely listed as inhibitors | CHO-NPSR cells, cAMP TR-FRET, antagonist mode | actives 1% (n = 220,000); active = well fitted curve in the direction sought with a large enough effect; inconclusive = small, poorly fitted or top-dose-only effect, or another doubt; inactive = no such curve, though single readings can be large; an effect the other way counts as inactive or inconclusive; note: potency is the fitted concentration of half-maximal effect; nearly all actives have a fitted effect of over 50% in size
# Target sequence (Q6W5P4 whole entry, looked up): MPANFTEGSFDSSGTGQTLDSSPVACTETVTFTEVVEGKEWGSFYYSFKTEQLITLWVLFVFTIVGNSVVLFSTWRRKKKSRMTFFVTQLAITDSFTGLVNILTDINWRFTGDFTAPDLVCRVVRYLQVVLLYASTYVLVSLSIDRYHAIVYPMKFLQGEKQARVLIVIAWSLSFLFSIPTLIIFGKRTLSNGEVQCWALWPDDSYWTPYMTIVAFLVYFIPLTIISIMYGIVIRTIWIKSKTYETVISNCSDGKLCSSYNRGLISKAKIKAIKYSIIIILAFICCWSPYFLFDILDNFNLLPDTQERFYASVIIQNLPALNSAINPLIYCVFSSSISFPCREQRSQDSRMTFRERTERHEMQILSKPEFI
# ALDH1A1 inh: qHTS Assay for Inhibitors of Aldehyde Dehydrogenase 1 (ALDH1A1); Potency, µM (top dose mostly 75.3 µM), for inactives: top-dose activity, negative = inhibition, usual class: inhibitors; Purified ALDH1A1, NADH fluorescence, propionaldehyde substrate; AID 1030, 2008; actives 7.3% (n = 220,000); Aldehyde dehydrogenase 1A1 (Homo sapiens), P00352;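 note: potency is the fitted concentration of half-maximal effect; plate controls were no enzyme wells and a reference inhibitor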
# PNC inhibitor: High Content Assay for Compounds that inhibit the Assembly of the Perinucleolar Compartment | activity change (PNC), negative = inhibition, % at 10 µM | actives 3.1% (n = 140,000) | AID 2417, 2010 | PC3M PTB-GFP, PNC prevalence imaging, 16 h; active compounds read low;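 active = readout at or below -70, meaning at least 70% loss of cells showing the perinucleolar compartment, a nuclear body marking cancer cells; inconclusive = readout between -30 and a set limit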;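 note: plate controls were DMSO wells for no effect and camptothecin positive control wells for full effect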
#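 Read-out is percentage of cells bearing a perinucleolar compartment, from automated 20x imaging of fixed, Hoechst-stained PC3M PTB-GFP cells. Cells were seeded 4 h, then exposed 16 h to compound (23 nl of library stock) in duplicate plates.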
# HPGD inh: qHTS Assay for Inhibitors of HPGD (15-Hydroxyprostaglandin Dehydrogenase). 15-hydroxyprostaglandin dehydrogenase [NAD(+)] (Homo sapiens), P15428. purified HPGD, NADH fluorescence kinetic, PGE2 substrate. Potency, µM, without a hit: at the highest dose activity change, negative = inhibition, most hits filed as inhibitors. actives 4.3% (n = 150,000); note: potency is the fitted concentration of half-maximal effect
# Target sequence (P15428 whole entry, looked up): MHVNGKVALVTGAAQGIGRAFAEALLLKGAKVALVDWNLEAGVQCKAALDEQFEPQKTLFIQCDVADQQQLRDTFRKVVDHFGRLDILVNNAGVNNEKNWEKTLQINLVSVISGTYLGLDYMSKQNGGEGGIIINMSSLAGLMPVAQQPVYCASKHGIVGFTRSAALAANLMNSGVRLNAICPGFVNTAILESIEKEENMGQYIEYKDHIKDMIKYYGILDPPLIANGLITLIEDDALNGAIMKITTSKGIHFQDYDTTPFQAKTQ
#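 20 nM HPGD preincubated 15 min at room temperature with compound in 50 mM Tris-HCl pH 8, 0.01% Tween 20. Started with 1 mM NAD+ and 30 uM prostaglandin E2; NADH fluorescence (360/450 nm) read 5 times over 30-s intervals, last minus first.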
# IMPase Li inh: qHTS Assay for Identifying the Cell-Membrane Permeable IMPase Inhibitors: Potentiation with Lithium; CHO-M1 cells, IP1 TR-FRET (IP-One), carbachol + lithium; Potency, µM (doses to about 59.4 µM), for the others: at the highest dose activity, negative = IMPase inhibition, usual class: inhibitors; actives 0.35% (n = 210,000); active = well fitted curve in the direction sought with a large enough effect; inconclusive = small, poorly fitted or top-dose-only effect, or another doubt; inactive = no such curve, though single readings can be large; an effect the other way counts as inactive or inconclusive;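 note: IP1 builds up when IMPase is blocked and the TR-FRET signal falls; potency is the fitted concentration of half-maximal effect; plate controls were basal vehicle for no effect and high inhibitor control for full effect; nearly all actives have a fitted effect of over 50% in size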
#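 CHO cells stably expressing M1 receptor (2000/well, cultured 16–30 h) treated 30 min at 37C with compound plus low lithium. Cytosolic IP1 by TR-FRET (665/620 ratio and 620 channel) after 10 min lysis; AC50 by Hill fit.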
# Active calls of the source: *; ? = inconclusive; . = not tested or not shown; [ ] = dose if it differs, or a comment. Unless noted, calls come from the whole dose curve; as a rule, active = well fitted inhibition curve with a large enough effect (not every such curve was filed as active); inconclusive = small, poorly fitted or top-dose-only effect, or another doubt; inactive = no such curve, though single readings can be large or run the other way. Unless noted, % is set by controls: 0 for no effect and ±100 for the full control effect.
SMILES,IMPase cell inh,NPSR antagonist,ALDH1A1 inh,PNC inhibitor,HPGD inh,IMPase Li inh
CNc1nc(Sc2cccc(C(F)(F)F)c2)cc(C(F)(F)F)n1,28,-17%[46.1 µM],-4%,116,?,27%[38.3 µM]
CCCCn1c(=O)c(C(=O)c2ccccc2)nc2ccccc21,4,-15%[46.1 µM],22µM*,?,-17%,5%[38.3 µM]
COc1ccc(-c2cc(C(=O)NN)n(-c3ccccc3)n2)cc1,3,-9%[46.1 µM],8.9µM*,14,-14%,7%
COc1ccc(NC(=O)/C(Cl)=C(/Cl)S(=O)Cc2ccccc2Cl)cn1 (centres undefined),.,5µM*,0.63µM*,.,.,34%
COc1cccc(C(=O)CC2(O)C(=O)N(Cc3ccccc3)c3ccccc32)c1 (centres undefined),13,.,.,.,.,.
Cc1c2c(nc3c(C(=O)NC4CC4)cnn13)CCCC2,1,-5%[46.1 µM],-2%,14,20µM*,10%[38.3 µM]
CCOC(=O)C1(Cc2ccccc2Cl)CCN(C(=O)CCn2ccnc2C)CC1,.,29%,-6%,.,.,15%
Cc1ccc(C)c(OCc2nc3ccccc3[nH]2)c1,.,-10%,8%,.,.,-8%
O=c1c2ccccc2nc(SCc2ccccc2)n1Cc1ccco1,10,-52%[46.1 µM],20µM*,5,-25%,11%[38.3 µM]
Cc1nnc(SCc2nnc(-c3cccs3)o2)n1Cc1ccccc1,.,3%,13µM*,.,.,8%
N#CC1=C(N)N(c2ccc(Oc3ccccc3)cc2)C(=O)C1,-8,-22%[46.1 µM],25µM*,18,-2%,10%[38.3 µM]
Cc1ccc(-n2[nH]c(C)c(C=Nc3ccc(S(=O)(=O)Nc4nccs4)cc3)c2=O)c(C)c1,.,-28%,-3%,.,.,0%
O=C(/C(=C/O)N=Nc1ccccc1)c1ccco1,.,-17%,14µM*,.,.,-1%
CCn1c(=O)c(=O)n(CC)c2cc(S(=O)(=O)Nc3cccc(OC)c3)ccc21,0,-5%[46.1 µM],13µM*,-13,-20%,20%[38.3 µM]
C=CCn1c(SCC(=O)c2ccc(Cl)s2)nc2ccccc2c1=O,0,-24%[46.1 µM],13%,23,-13%,11%[38.3 µM]
CCOC(=O)c1cnc2c(ccc3ccccc32)c1Nc1ccccc1OC,-12,.,.,.,.,.
CCC(=O)Nc1cccc2ccccc12,.,-1%,0%,.,.,1%
CN(C)c1ccc(-c2nc3ccccn3c2/N=C/c2ccc(Br)cc2)cc1,.,10µM*,?,-112*,-28%,30%
O=C(NC1CCCc2ccccc21)C1CCN(C(=O)c2sccc2-n2cccc2)CC1 (centres undefined),4,-22%[46.1 µM],1µM*,8,1%,25%[38.3 µM]
O=C(NCc1ccco1)c1ccc(COc2ccccc2Cl)cc1,1,-5%[46.1 µM],?,57,14µM*,15%[38.3 µM]
CO/C=C\C=C/c1nnn(-c2ccc(Cl)cc2)n1,.,-16%,25µM*,-94*,-15%,-2%
CC1=CC2(O)OCCN(CCO)C2=CC1=O (centres undefined),1,4%[46.1 µM],-3%,-21,-3%,1%
COc1ccc(CNc2nc(-c3ccccc3)nn2C(=O)c2cccs2)cc1,3,-6%[46.1 µM],25µM*,29,-29%,17%[38.3 µM]
Cc1ccccc1OCC(=O)Nc1ccc2c(c1)COC2=O,14,-1%[46.1 µM],8%,-15,-11%,23%[38.3 µM]
Clc1ccc(-c2csc(-c3ccno3)n2)cc1,.,-7%,.,.,.,.
SMILES,IMPase cell inh,NPSR antagonist,ALDH1A1 inh,PNC inhibitor,HPGD inh,IMPase Li inh
COC(=O)c1ccc(NC(=O)CNc2ccccc2)cc1,.,4%,22µM*,.,.,-2%
Nc1nc(C2CC(=O)OC23CCCCC3)cs1 (centres undefined),14,-2%,?,-119*,-7%,-3%
N#Cc1cc2c(nc1SCC1COc3ccccc3O1)CCC2 (centres undefined),16,-21%[46.1 µM],?,17,25µM*,18%[38.3 µM]
O=C(CSc1ncnc2sc3c(c12)CCCCC3)NCc1ccco1,1,6%[46.1 µM],8.9µM*,?,10µM*,5%[38.3 µM]
COc1ccccc1-n1c(SCC(=O)Nc2ccc(C)cc2)nc(O)cc1=O,0,-11%[46.1 µM],?,14,-13%,21%[38.3 µM]
COCCNC(=O)CN(C(=O)Cn1nnc2ccccc21)c1ccc(C)c(F)c1,-5,-1%[46.1 µM],3%,-119*,-1%,14%
NC(=S)C1COc2ccccc2O1 (centres undefined),.,14%,.,.,.,.
O=C(Cn1cc([N+](=O)[O-])cn1)Nc1ccn(Cc2c(F)c(F)c(F)c(F)c2F)n1,-12,-8%[46.1 µM],4%,9,-4%,3%[38.3 µM]
Cc1cccc(CSc2ccc(-c3ccco3)nn2)c1,-8,-15%,?,?,-19%,-5%
O=c1[nH]c2ccccc2c(O)c1-[n+]1ccccc1,.,55%,.,.,.,.
O=C(CN1CCN(Cc2ccccc2)CC1)Nc1cccc(C(F)(F)F)c1,-2,-3%[46.1 µM],2%,31,-11%,17%[38.3 µM]
O=C(CSc1nc2ccccc2s1)NNC(=S)Nc1ccccc1,.,11%,8.9µM*,?,?,14%
COc1cccc2c1OC(=O)CC2c1ccc(C)cc1 (centres undefined),.,.,-4%[120 µM],.,?,4%
COc1ccc(S(=O)(=O)N(C)CC(=O)Nc2ccccc2SC)cc1,-2,-12%[46.1 µM],-5%,?,-14%,6%[38.3 µM]
O=C1c2ccccc2CCCC12N=NCC2c1cccc2ccccc12 (centres undefined),6,-22%[46.1 µM],-7%,-10,-19%,37%[38.3 µM]
Cc1cc(C2=NNC(=NCCc3ccccc3)SC2)c(C)n1CC1CCCO1 (centres undefined),.,-32%,?,.,.,15%
O=C(CSc1nnc(CN2CCOCC2)n1-c1ccccc1)Nc1ccc(Cl)cc1,-4,0%[46.1 µM],22µM*,132,-10%,5%
COc1cccc(CNC(=O)CCC2CCCN(C(=O)Cc3ccccc3F)C2)c1 (centres undefined),.,-15%,11µM*,.,.,7%
CCN(CC)c1ccc(C(=O)N/N=C(\C)c2ccc(O)cc2)cc1,.,-3%,25µM*,11,-22%,6%

# Source: PubChem
